# Bioassay records deposited in PubChem BioAssay by several laboratories.
# Hits are enriched below; roughly 2.6% of the tested compounds scored in any of these assays.
# KKLEB tox: reduces viability of KKLEB cystic fibrosis airway cells; KKLEB CF airway cells viability, ATPlite luminescence, overnight; active compounds read low; cells stimulated with P. aeruginosa culture filtrate; activity change (cytotoxicity), % at 5 µM; 360,000 tested, 0.36% active;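 active means corrected activity change at or below -50% at 5 µM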
# TROY signal inh: blocks TROY-dependent signaling in reporter cells; inhibition, % at 10 µM; Q293 LMP1-TROYcd NF-kB luciferase reporter, 4 h; 360,000 tested, 0.98% active;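 active means compounds whose plate-normalised and pattern-corrected inhibition of the luciferase reporter signal at the single screening dose is 50% or more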
# TWEAK Fn14 block: blocks TWEAK-Fn14 interaction in a reporter cell assay | TWEAK-stimulated Fn14 reporter cells, luciferase luminescence, 8 h | inhibition, % at 10 µM | 360,000 tested, 2% active | AID 1159606; in the data active means inhibition above about 50%
# CF NFkB block: inhibitors of cystic fibrosis induced NF-kB | KKLEB NF-kB-GFP reporter, PAF-induced, GFP fluorescence overnight | inhibition, % at 5 µM | 360,000 tested, 0.86% active;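 active means at least 50% inhibition at 5 µM, scaled per plate between neutral and stimulator controls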;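 further: PAF is a Pseudomonas aeruginosa culture filtrate used as stimulus; plate controls were PAF-stimulated DMSO wells for no effect and unstimulated DMSO wells for full effect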
# LGR2 inh: blocks bursicon-induced cAMP signaling via Drosophila LGR2. inhibition, % at 9.99 µM. HEK293 LGR2, CRE-luciferase, bursicon-stimulated, 4 h. AID 720647. 380,000 tested, 0.35% active;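 active means drop in luminescence signal, shown as inhibition above about 50% in the replicate tests, limit read from the data, passing the limit was not always enough; inconclusive means probably only some replicates passing the limit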;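 further: agonist challenge used bursicon conditioned medium at about half maximal strength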
# EWS-Fli block: blocks EWS/Fli oncoprotein-driven transcription; inhibition, % at 12.6 µM; A673 NR0B1-luciferase reporter, viability-normalised; AID 651661; 350,000 tested, 0.67% active;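 active means mean inhibition of at least 50% after viability correction, with every replicate also passing that limit; inconclusive means mean reaches 50% but only one of two replicates passes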;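 further: firefly luciferase signal divided by Alamar Blue viability fluorescence both relative to DMSO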
# * hit, by the source's call; ? = inconclusive; . = not tested or not shown.
SMILES,KKLEB tox,TROY signal inh,TWEAK Fn14 block,CF NFkB block,LGR2 inh,EWS-Fli block
CC(C)Oc1cccc(C(=O)NC(=S)Nc2cccnc2)c1,-5,-49,-15,10,-21,.
CC1Cc2cc(-c3csc(NC(=O)Cc4cccs4)n3)ccc2N1S(C)(=O)=O (stereo not given),10,75*,101*,-10,.,.
CCCOc1cccc(-c2cc(C(=O)N/N=C/c3cccnc3)c3ccccc3n2)c1,-12,21,-29,-4,-14,.
CCn1cc(C(=O)NCc2ccccc2)c(=O)c2cc(F)c(N3CCN(C(=O)c4ccco4)CC3)cc21,10,36,68*,7,.,.
CN1C(=O)c2cc(NC(=O)c3ccccc3)ccc2OC[C@H]2O[C@@H](CC(=O)NC3CCCC3)CC[C@@H]21,.,.,.,.,-8,-6
CC(C)c1ccc(NC(=S)NCc2ccc3c(c2)OCO3)cc1,1,-25,-9,-12,-25,-1
CC1CN/C(=C\C(=O)c2ccc(Cl)cc2)C(=O)N1 (stereo not given),12,-13,73*,6,.,.
O=C(/C=C/c1ccccc1)Nc1nc(-c2ccncc2)cs1,-15,53*,30,-32,-6,-16
O=C(Nc1cc(Oc2ccc(Cl)cc2)cc([N+](=O)[O-])c1)c1ccco1,-9,57*,57*,2,-3,.
N#C/C(=C/c1ccc(Sc2nc3ccccc3[nH]2)o1)c1cccc(Br)c1,-4,68*,39,9,.,.
O=C(c1ccccc1)c1coc2c1C(=O)c1ccccc1C2=O,5,33,68*,52*,-5,-36
CN1c2ccc(-c3cccc(C#N)c3)cc2[C@@H]2[C@@H](CCN2C(=O)C2CC2)[C@H]1CO,.,.,.,.,-2,9
O=C(COc1ccc(/C=N/NC(=O)c2cc3ccccc3o2)cc1Br)Nc1ccccc1,-51*,40,-16,51*,.,.
CCC(=O)N1CCC2(CC1)CN(Cc1cccc(F)c1)[C@@H](CO)c1c2c2ccc(OC)cc2n1C,.,.,.,.,-3,-7
CCC1(C)Cc2[nH]c(=O)c(C#N)cc2CO1 (stereo not given),3,8,86*,-16,-21,1
COc1cc([C@H]2c3[nH]c4ccccc4c3C[C@H]3C(=O)N4[C@@H](c5cc(OC)c(OC)c(OC)c5)c5[nH]c6ccccc6c5C[C@H]4C(=O)N23)cc(OC)c1OC,-23,8,-5,39,.,.
CN(C)CC(=O)N[C@H]1CC[C@@H](CCNC(=O)C2CCCCC2)O[C@@H]1CO,.,.,.,.,2,0
Nc1c(S(=O)(=O)c2cccs2)c2nc3ccccc3nc2n1/N=C/c1cccc(O)c1,10,35,81*,-10,.,.
COc1cccc(NC(=O)N2CC(=O)N3[C@@H](CO)[C@H](c4ccc(C5=CCCC5)cc4)[C@@H]3C2)c1,.,.,.,.,11,-4
COc1ccc(/C=C2\SC(=O)NC2=S)cc1OC,-46,-17,-19,22,-11,14
Cc1cc(C)cc(OCc2nc3ncc(Br)cc3[nH]2)c1,-50*,19,4,35,.,.
Cc1cccc(C)c1OCC(=O)Nn1c(C)nc2ccccc2c1=O,4,.,78*,15,.,.
CCN1CCN(C(=S)Nc2ccc3nc(N4CCN(CC)CC4)cc(C)c3c2)CC1,-15,13,-15,-16,15,.
O=C(CCN1C(=O)/C(=C/c2ccccc2Cl)SC1=S)Nc1ccccc1C(=O)O,2,46,10,12,16,6
Cc1ccc(N=Cc2c(O)c3ccccc3oc2=O)c(C)c1,-8,55*,57*,-1,.,-14
SMILES,KKLEB tox,TROY signal inh,TWEAK Fn14 block,CF NFkB block,LGR2 inh,EWS-Fli block
CNC[C@@H]1Oc2c(NC(=O)c3nc4ccccc4s3)cccc2C(=O)N([C@@H](C)CO)C[C@@H]1C,.,.,.,.,6,-2
C[C@@H]1CN([C@H](C)CO)C(=O)c2cc(NC(=O)Cc3ccccc3)ccc2O[C@@H](C)CCCCO[C@@H]1CN(C)C(=O)NC1CCCCC1,.,.,.,.,1,6
COCC1CCN(C(=O)c2cc(COc3ccc(F)cc3Cl)on2)C1 (stereo not given),0,-47,94*,-13,-29,-43
O=C(COc1ccc2c(c1)OCO2)Nc1nccs1,-5,35,66*,2,61*,14
O=C(C[C@H]1C[C@H]2c3cc(NC(=O)c4ccc5c(c4)OCO5)ccc3O[C@H]2[C@@H](CO)O1)NCc1ccc(Oc2ccccc2)cc1,.,.,.,.,-16,-14
COc1ccc(Nc2nc(Nc3ccc(OC)cc3)nc(-n3[nH]c(=O)c(C)c3C)n2)cc1,-31,5,42,87*,.,.
CCOc1ccc(-c2cc(C(=O)Nc3ccc(C)c(NS(C)(=O)=O)c3)[nH]n2)c(C)c1,4,39,52*,-13,12,-3
CCCCCCOc1ccc(/C(C)=N/NC2=NCCN2)cc1[N+](=O)[O-],-8,6,-50,-2,-10,59*
COc1ccc(-c2noc(CCCC(=O)N3CCN(c4cc(C)ccc4C)CC3)n2)cc1,12,13,-3,-1,-44,-53
Cc1ccc(Cc2c(C3CCCCC3)nc3c4ccccc4ccn23)cc1,-8,69*,60*,8,19,-39
COc1ccc(/C=C(\NC(=O)c2ccc(OC)cc2)C(=O)Nc2cccc(C(=O)O)c2)cc1,18,-23,-3,-4,-9,-6
CCc1ccc2oc(-c3ccc(OC)cc3)cc(=Nc3cccc(C(=O)O)c3)c2c1,-7,65*,85*,-34,84*,19
C=CCN1C(=O)N(CC=C)c2cccc3cccc1c23,-9,66*,14,20,9,-12
C[C@H](O)C#Cc1cnc2c(c1)C(=O)N([C@@H](C)CO)C[C@@H](C)[C@H](CN(C)CC1CCOCC1)O2,.,.,.,.,6,-5
Cc1noc(C)c1NC(=O)Nc1ccc2c(c1)C(=O)N([C@@H](C)CO)C[C@@H](C)[C@H](CN(C)C(=O)Nc1ccc(C(F)(F)F)cc1)OCCCC[C@H](C)O2,.,.,.,.,-11,8
COc1cccc(C(=O)Nc2ccc3c(c2)OC[C@@H](C)NC[C@H](C)[C@@H](OC)CN(C)C3=O)c1,.,.,.,.,-16,5
